High-throughput results deposited in PubChem BioAssay by several laboratories.
FBA Mtb inh – Mtb FBA enzyme inhibitors, primary screen, biochemical, fluorescence, strain H37Rv | Fructose-bisphosphate aldolase (Mycobacterium tuberculosis (strain ATCC 25618 / H37Rv)), … | purified M. tuberculosis FBA, fluorescence read-out | inhibition, % at 1 µM | 360,000 tested, 2.3% active | AID 588726, 2011;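 further: 0% = vehicle and 100% = reference inhibitor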
Target sequence (P9WQA3 whole entry, looked up): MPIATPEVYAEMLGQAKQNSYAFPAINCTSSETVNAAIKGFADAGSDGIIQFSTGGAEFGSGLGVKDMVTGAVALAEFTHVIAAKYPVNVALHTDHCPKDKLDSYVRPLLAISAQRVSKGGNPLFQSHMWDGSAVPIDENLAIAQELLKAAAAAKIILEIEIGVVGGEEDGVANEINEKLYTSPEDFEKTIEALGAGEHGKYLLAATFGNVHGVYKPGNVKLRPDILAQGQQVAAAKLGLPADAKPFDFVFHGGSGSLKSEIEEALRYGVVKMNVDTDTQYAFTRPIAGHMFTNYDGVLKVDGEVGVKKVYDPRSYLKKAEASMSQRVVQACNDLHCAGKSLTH
FadD28 FP inh – inhibitors of FadD28 bisubstrate probe binding, primary screen, biochemical, fluorescence polarization, single point | Mycobacterium tuberculosis FadD28 fatty-acid-AMP ligase | 360,000 tested, 0.22% active | inhibition, % at 12.5 µM; in the data active means inhibition above about 8.5%, passing the limit was not always enough
GDH-TPI counter-1 – GDH-TPI coupling enzyme inhibitors, primary screen, artefact control for M. tuberculosis FBA inhibitor project, biochemical, absorbance, full deck; GDH-TPI coupled enzyme counterscreen, NADH absorbance; inhibition, % at 4.8 µM; 360,000 tested, 1.2% active; AID 588335, 2011; in the data active means inhibition above about 30%;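 further: 0% = DMSO wells and 100% = wells lacking the enzyme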
Mtb BioA inh – M. tuberculosis BioA enzyme inhibitors, primary screen, biochemical, plate reader, single point, HTS; 360,000 tested, 0.096% active; purified M. tuberculosis BioA enzyme; inhibition, % at 9.99 µM; AID 602481, 2012; 7,8-diaminopelargonic acid synthase BioA (Mycobacterium tuberculosis); in the data active means inhibition above about 40%
Mtb hypoxia rep – PubChem AID 1159583 | fluorescence inhibition, % (no concentration beside the values) | M. tuberculosis hypoxia-regulated fluorescent reporter, fluorescence | 300,000 tested, 0.1% active; in the data active means fluorescence inhibition mostly above about 23%, no sharp cut-off; inactive means mostly below about 17%
Mtb FBA inh conf – M. tuberculosis aldolase blockers, biochemical, fluorescence, strain H37Rv, confirmation. purified M. tuberculosis FBA, fluorescence read-out. inhibition, % at 1 µM. 5,600 tested, 78% active. shares compounds with FBA Mtb inh;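 further: 0% = vehicle wells and 100% = reference inhibitor wells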
GDH-TPI counter-2 – GDH-TPI coupling enzyme inhibitors, artefact control for M. tuberculosis FBA inhibitor project, biochemical, fluorescence, high throughput; shares compounds with FBA Mtb inh; GDH-TPI coupled enzyme counterscreen; inhibition, % at 1 µM; 5,600 tested, 81% active; in the data active means inhibition above about 10%
Active calls of the source: *; / = no result shown; + = active, no number. Hits are enriched below; roughly 2.9% of the tested compounds scored in any of these assays. Unless noted, no stated cut-off is given here; in the data, active means inhibition above about 27%; inactive means the rest.

SMILES	FBA Mtb inh	FadD28 FP inh	GDH-TPI counter-1	Mtb BioA inh	Mtb hypoxia rep	Mtb FBA inh conf	GDH-TPI counter-2
COc1cc(-c2cc(-c3ccc(N)cc3)[nH]c(=O)c2C#N)cc(OC)c1OC	3	-1	23	-7	-2	/	/
COc1ccc2nc(-c3ccccn3)[nH]c2c1	9	-5	20	0	-3	/	/
CNC[C@H]1OCCCC[C@@H](C)Oc2ccc(NC(=O)CCC(F)(F)F)cc2C(=O)N([C@H](C)CO)C[C@@H]1C	/	/	/	-1	/	/	/
C[C@H]1CN([C@@H](C)CO)C(=O)c2cc(NS(=O)(=O)c3ccc(F)cc3)ccc2O[C@H]1CN(C)Cc1ccc(C(F)(F)F)cc1	/	/	/	-2	/	/	/
COc1ccc(-c2ccc3ccccc3n2)cc1	83*	0	26	/	4	180*	139*
Cc1ccc(COc2ccc(C=NNC(=O)CN3CCCCC3)cc2)cc1	/	/	/	/	15	/	/
O=C(NN=Cc1cccc(F)c1)c1ccc(Cn2cc(Br)c([N+](=O)[O-])n2)o1	/	/	/	/	-4	/	/
Cc1cc2oc(=O)cc(CN3CCOCC3)c2cc1C	-3	-3	18	-2	4	/	/
Cc1nc2cccc(C(=O)Oc3ccc([N+](=O)[O-])cc3)c2o1	43*	-1	4	/	3	159*	146*
O=C(COc1ccc2ccc(=O)oc2c1)N1CCN(c2ccccc2)CC1	27*	-3	26	23	1	78*	53*
O=C(Nc1nc(-c2ccccc2)cs1)c1ccc2c(c1)S(=O)(=O)c1ccccc1C2=O	84*	1	-2	/	-13	+	158*
COc1cc2c(cc1O)C[C@H]1NCCc3cc4c(c-2c31)OCO4	30*	-1	18	-1	/	108*	89*
NC(=O)NN=Cc1ccc2cccc(OCc3ccccc3)c2n1	/	/	/	/	6	/	/
Cc1cc(N2CCN(C)CC2)nc2ccc(NC(=O)CCC(=O)NCCC(C)C)cc12	33*	-1	21	-1	17	5	5
CC(=O)N1N=C(c2ccncc2)OC12CCCCC2	89*	-1	0	0	4	49*	40*
COCc1cn(CC[C@H]2CC[C@@H](NC(=O)c3ccc(F)cc3)[C@@H](CO)O2)nn1	/	/	/	-1	/	/	/
COc1cccc(NC(=O)CSc2nc3c(sc4ccccc43)c(=O)n2CCN(C)C)c1	47*	-6	8	/	-6	4	0
CC(=O)OC[C@H]1O[C@@H](Sc2cccc3cccnc23)[C@H](OC(C)=O)[C@@H](OC(C)=O)[C@H]1OC(C)=O	35*	-2	-1	-1	5	67*	83*
CCCCCCCCCCCCN1C(CC(=O)O)c2cc(C(F)(F)F)ccc2S1(=O)=O (stereo not given)	/	/	/	/	12	/	/
Cc1noc(C)c1NC(=O)Nc1ccc2c(c1)C(=O)N([C@H](C)CO)C[C@H](C)[C@H](CN(C)S(=O)(=O)c1ccc(Cl)cc1)OCCCC[C@@H](C)O2	/	/	/	2	/	/	/
COc1cccc2cc(C(N)=O)c(=NNC(=O)c3ccccc3)oc12	/	/	/	/	12	/	/
CCN(CC)C(=O)CN1C(=O)c2cccc3cccc(c23)C1=O	38*	-3	6	/	-5	130*	88*
CCOc1ccc2[nH]c3c(NCCc4ccc(OC)c(OC)c4)ncnc3c2c1	32*	-1	16	/	4	181*	147*
O=C(CCN1C(=O)c2cccc3cccc(c23)C1=O)NCc1cccnc1	35*	-2	20	/	4	2	-4
CC(C)NC(=O)N(C)C[C@@H]1OCCCC[C@@H](C)Oc2ccc(NC(=O)Nc3ccccc3)cc2C(=O)N([C@@H](C)CO)C[C@@H]1C	/	/	/	0	/	/	/
SMILES	FBA Mtb inh	FadD28 FP inh	GDH-TPI counter-1	Mtb BioA inh	Mtb hypoxia rep	Mtb FBA inh conf	GDH-TPI counter-2
O=c1ccc(/C=C/c2ccccc2)nn1Cc1ccccc1	25	-6	11	1	/	/	/
Cc1cc(OCC(=O)NCCc2ccc(S(N)(=O)=O)cc2)c2c(C)cc(=O)oc2c1	67*	-3	-6	-3	7	120*	97*
Cn1c(=O)c2cc(NC(=O)Nc3cccnc3)ccc2n1-c1ccc(C(C)(C)C)cc1	31*	-3	5	0	/	27	14*
CN1OC[C@@H]2C(=O)N3CCc4c([nH]c5ccccc45)[C@@H]3C[C@@H]21	38*	0	-8	-3	/	+	192*
O=C(Nc1ccccc1-c1nnc(SCc2ccc(Cl)cc2)o1)c1ccccc1	-2	0	6	-6	3	/	/
Cc1ccn2c(C(=O)NN=Cc3cccs3)c(C)nc2c1	/	/	/	/	7	/	/
OCc1ccccc1-c1nc(NCc2ccccc2)nc2ccsc12	63*	-2	15	-1	/	8	4
Cc1cc(C)c2c(N)c(C(=O)Nc3nccs3)sc2n1	105*	0	13	1	14	151*	110*
O=C(O)c1cc2cc(OCc3ccccc3)ccc2[nH]1	39*	0	4	-1	0	129*	97*
Cc1cc[n+](-c2[nH]c(=O)sc2C=N/N=C(\[O-])c2ccccc2)cc1C	/	/	/	/	9	/	/
CCCOc1ccc(-c2cc(C(=O)NCC3CCCO3)c3ccccc3n2)cc1 (stereo not given)	28*	0	14	-1	/	177*	154*
Cc1cc(=O)oc2c3c(cc(OCC(=O)NC4CC4)c12)OC(C)(C)CC3	75*	-2	1	0	/	52*	29*
COc1ccc(NC(=O)Nc2ccc3c(c2)C(=O)N([C@H](C)CO)C[C@H](C)[C@H](CN(C)S(C)(=O)=O)OCCCC[C@H](C)O3)cc1	/	/	/	-1	/	/	/
Fc1ccc(CNc2cnccn2)cc1	71*	0	18	/	6	-3	-5
CO[C@H]1CN(C)C(=O)c2ccc(NC(C)=O)cc2OC[C@H](C)N(Cc2cc(F)ccc2F)C[C@@H]1C	/	/	/	0	/	/	/
CC(=O)Nc1sc(N/N=C/c2ccccc2)nc1-c1ccc(C)cc1	1	-3	6	/	/	/	/
